# In all, about 360,000 compounds went through this assay and about 17,000 (4.7%) were called active. Not shown: some 5% with an inconclusive outcome. The sample holds actives, similar compounds and a random draw of the others, so the mix is not that of the screen. Cut-off read from the data, not from the text of the source: active = activity change below about -50%; inconclusive = mostly about -30% to -49%; inactive = weaker than that.
# Assay: qHTS for Inhibitors of Inflammasome Signaling: IL-1-beta AlphaLISA Primary Screen
# Settings: THP-1 LPS/ATP IL-1B secretion, 16 h; at 57.5 µM, active compounds read low
# Summary of the method: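 THP-1 cells pretreated 1 hr with compounds (up to 57.5 uM final), then stimulated with LPS (250 ng/mL final) plus ATP (1.25 mM final); secreted IL-1B measured by AlphaLISA after 16 hr, decreased signal indicating inhibition.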
# % is set by controls: 0 for no effect and ±100 for the full control effect.
row,Compound,activity change
1,CN1OC[C@@H]2CN[C@H](c3ccc(-c4ccccc4)cc3)C[C@@H]21,-4.9% (inactive)
2,COc1cc(/C=N/n2c(C)n[nH]c2=S)ccc1OCc1ccccc1,20.1% (inactive)
3,CC(=O)N1C[C@@H](CO)[C@@H](N(C)C(=O)c2ccco2)C[C@H]1c1ccccc1,11.5% (inactive)
4,COc1ccc(S(=O)(=O)N2CCC(C(=O)NCCC(=O)NCCc3cccc(F)c3)CC2)cc1,-8.46% (inactive)
5,COc1ccc(-c2c(C#Cc3ccccc3)c3ccccc3n2C)cc1,-16.3% (inactive)
6,Cc1oc(C)c(C(=O)NCCCC(=O)O)c1C(=O)NCCCC(=O)O,18.8% (inactive)
7,NC(=O)C1(Nc2ccc([N+](=O)[O-])cc2)CCCC1,-4.02% (inactive)
8,CCN(CC)CCn1c2c(c(SCC(=O)Nc3ccc(C(C)C)cc3)nc1=O)CCC2,7.71% (inactive)
9,COCCNC(=S)N/N=C/c1c(C)[nH]c2ccccc12,-69.7% (active)
10,C=CCn1c(=O)n(C)c2c(=O)n(C)c(=O)n(C)c21,-2.57% (inactive)
11,FC(F)(F)c1ccccc1Cc1c(-c2ccccc2)nc2c3ccccc3ccn12,14.3% (inactive)
12,Nc1nc(CSc2nnnn2-c2ccccc2)nc(Nc2ccccc2)n1,-29.1% (inactive)
13,Cc1cccc(NC(=O)COC(=O)CCc2ccccc2)c1C,5.72% (inactive)
14,Cc1noc(C)c1S(=O)(=O)N(C)C[C@H]1Oc2c(NC(=O)Nc3ccc4c(c3)OCO4)cccc2C(=O)N([C@H](C)CO)C[C@@H]1C,5.23% (inactive)
15,CC(=O)N1CCN(Cc2cc(=O)oc3cc(C)ccc23)CC1,19.5% (inactive)
16,COc1ccc(Cc2nnc(NC(=O)Cc3cccs3)s2)cc1,20.9% (inactive)
17,Cn1cnc(S(=O)(=O)N2C[C@@H](O)COC[C@@H]3O[C@H](CC(=O)NC4CCC4)CC[C@H]32)c1,3.76% (inactive)
18,COc1ccc(N2CCC(CNC(=S)Nc3c(C)cccc3C)C2)cc1 (stereo unspecified),-82.6% (active)
19,Cc1nc2ccc(N)nc2nc1C,10.3% (inactive)
20,C=CCCC(=O)N1C[C@H]2CON(C)[C@H]2C[C@H]1c1cccc(Nc2ccccc2)c1,-2.63% (inactive)
21,N#C/C(=C(/O)COC(=O)COc1ccc(Cl)cc1)c1nc2ccccc2[nH]1,-99.4% (active)
22,Cc1cccc(Nc2ccccc2C(=O)NCc2ccco2)c1C,3.14% (inactive)
23,CCN(CCn1cccn1)Cc1nc(-c2ccc(C(=O)OC)cc2)no1,81.6% (inactive)

row,Compound,activity change
1,CCOC(=O)CNC(=O)N1c2ccccc2Sc2ccccc21,-21% (inactive)
2,CC(C)(C)OC(=O)NNc1c2ccccc2nc2ccccc12,-75.9% (active)
3,Cc1cccc(C)c1NC(=O)CNC(=O)c1c(C)nn(-c2ccccc2)c1C,-13.7% (inactive)
4,O=C(NN=Cc1ccc([N+](=O)[O-])cc1)C1CC1,-3.03% (inactive)
5,C/C(=N/N1CCN(Cc2cccc3ccccc23)CC1)c1cccnc1,0% (inactive)
6,CC(=O)c1ccc(NC(=O)c2sc3nc4n(c(=O)c3c2C)CCCCC4)cc1,-59.8% (active)
7,CC(=O)Nc1ccc(C(=O)OCC(=O)Nc2ccc([N+](=O)[O-])cc2C(F)(F)F)cc1,-1.11% (inactive)
8,CCc1nc(C)ccc1OCC(=O)N(CC)CC,6.9% (inactive)
9,O=C1OCCOC2CCCc3oc(-c4ccccc4)c1c32 (stereo unspecified),10.6% (inactive)
10,OC(c1ccc(Cl)c(F)c1)c1ncc(-c2ccccc2Cl)[nH]1 (stereo unspecified),1.76% (inactive)
11,N#Cc1c(N)nc2c3c(sc(=N)c2c1N)NC(=O)CC3c1ccccc1Cl (stereo unspecified),36.3% (inactive)
12,CSc1ncnc2c1ncn2CCCNCc1ccco1,15.8% (inactive)
13,COCc1ccc(C(=O)N2CCc3c([nH]c4ccccc34)C2c2ccccn2)s1 (stereo unspecified),-55.4% (active)
14,CCN(CC)CCn1c2c(c(SCC(=O)Nc3nc4ccccc4s3)nc1=O)CCCC2,-96.2% (active)
15,CC(=O)c1ccc(OCC(=O)N(C)C2CCS(=O)(=O)C2)cc1 (stereo unspecified),-0.496% (inactive)
16,Cc1ccc(NC(=S)N2CCCC(c3ccccc3)=N2)cc1,-20.4% (inactive)
17,CNC(=O)c1ccsc1NC(=O)c1ccc(S(=O)(=O)N2CCc3ccccc32)cc1,-11.5% (inactive)
18,COc1cccc(-c2cnc3c(NC(C)=O)cc(-c4cccc(NC(C)=O)c4)cn23)c1,10.8% (inactive)
19,Cc1cnc(NC(=O)c2ccccn2)s1,-99.9% (active)
20,COc1ccc(-c2csc(Nc3cccc(C)n3)n2)cc1OC,-7.72% (inactive)
21,Cc1cc(C)cc(C(=O)NC(CC(N)=O)c2ccc(N3CCC(N4CCCCC4)CC3)c([N+](=O)[O-])c2)c1 (stereo unspecified),-16.2% (inactive)
22,Cc1cccc(C)c1NC(=O)C(c1cccc2ccccc12)n1c(=O)c(-c2ccco2)nc2ccccc21 (stereo unspecified),7.42% (inactive)
23,COc1ccc(-c2ccc(CN3C(C(C)C)C(=O)N(Cc4cn(CC5CCCCC5)nn4)CCS3(=O)=O)cc2)cn1 (stereo unspecified),-2.84% (inactive)

row,Compound,activity change
1,CCCCn1c(CN2CCN(CCO)CC2)nc2ccccc21,44.1% (inactive)
2,CCOc1ccc(CCN2C(=S)N([C@@H](CC(C)C)CN3CCC[C@@H]3CN3C(=S)NC[C@@H]3Cc3ccc(O)cc3)C[C@@H]2Cc2ccc(O)cc2)cc1,-64.1% (active)
3,Cc1ccccc1C(=O)OC1OC(=O)C(Cl)=C1Nc1ccccc1 (stereo unspecified),-17.8% (inactive)
4,CC1(C2CC2)NC(=O)N(CC(=O)N2CCN(c3ccccc3F)CC2)C1=O (stereo unspecified),-14.2% (inactive)
5,O=C1C(Cl)=C(Oc2ccccc2)C(=O)c2ccccc21,-18% (inactive)
6,COc1ccc(CNC(=O)COC(=O)C(CCSC)N2C(=O)c3ccccc3C2=O)cc1 (stereo unspecified),5% (inactive)
7,Cc1ccc(O)c(-c2cc(C(=O)NCc3ccccc3)[nH]n2)c1,-0.0227% (inactive)
8,CCOC(=O)CSc1ccccn1,3.79% (inactive)
9,CN1CCN(C(=O)c2ccc(NC(=O)c3ccc(Br)o3)cc2)CC1,4.78% (inactive)
10,CCOC(=O)N1CCC(N2Cc3cccc(C(=O)Nc4c(C)cccc4CC)c3C2=O)CC1,-55.1% (active)
11,Nc1ncnc2c1ncn2[C@@H]1O[C@H](C(=O)N2CCCN(Cc3ccccc3F)CC2)[C@@H](O)[C@H]1O,2.81% (inactive)
12,COc1ccccc1/C=C1\SC(=O)N(CCC(=O)N(C)C2CCS(=O)(=O)C2)C1=O (stereo unspecified),-15.1% (inactive)
13,COc1ccc([C@H]2N[C@]3(CCCN(Cc4ccco4)C3=O)[C@H]3C(=O)N(C)C(=O)[C@@H]23)cc1,-4.35% (inactive)
14,O=C(CCCOc1ccc(Cl)cc1Cl)NNC(=O)C1CCC1,-7.73% (inactive)
15,CC(C)c1ccccc1OCC(O)CN(CC(O)COc1cccc2ccccc12)C(C)C (stereo unspecified),-104% (active)
16,Nc1nnc(SCC(=O)Nc2ccc3nc(SCC(=O)Nc4ccccc4)sc3c2)s1,-29.4% (inactive)
17,NC(=O)C1(Nc2ccccc2Cl)CCCC1,-1.93% (inactive)
18,COc1ccc(NC(=O)CCCOc2ccc(C(C)=O)cc2)cc1S(=O)(=O)N1CCCCC1,5.4% (inactive)
19,Cc1ccc2nc(SCC(=O)N3CC(C)OC(C)C3)nc(=O)n2c1 (stereo unspecified),13.3% (inactive)
20,CCCCCc1ccc(-c2cn(Cc3ccc4ccccc4c3)nn2)cc1,-1.04% (inactive)
21,CCNC(=O)c1cc2c(c(-c3cccc(-c4cncnc4)c3)n1)[C@H](CCO)N(C(C)=O)C2,42.5% (inactive)
22,OCC1(Cc2ccccc2C(F)(F)F)CCN(Cc2cccc3cnccc23)CC1,-72.4% (active)
23,CCOc1ccc(NC(=O)CN(C)C(=O)CSc2ccccc2)cc1OCC,5.24% (inactive)

row,Compound,activity change
1,O=C(Nc1ccncc1)c1cc2ccccc2o1,-4.22% (inactive)
2,Cc1nn(C)cc1C(=O)c1ccccc1,0% (inactive)
3,C=CCn1c2c(c3ccccc31)CCC2,0% (inactive)
4,COc1ccc(CC(N)c2csc(NC(=O)Nc3ccc(C(C)C)cc3)n2)cc1 (stereo unspecified),-108% (active)
5,Clc1ccc(-c2cc(C3CCNCC3)[nH]n2)c(Cl)c1,-79.9% (active)
6,Cc1ccc([C@H]2N[C@]3(CCCN(CC4CCCCC4)C3=O)[C@H]3C(=O)N(Cc4ccccc4)C(=O)[C@@H]23)cc1,-9.33% (inactive)
7,N#Cc1cccc(NC(=O)CN2CCCCCC2)c1,-4.14% (inactive)
8,O=S(=O)(NCCCN1CCOCC1)c1ccc(F)c(Cl)c1,-0.644% (inactive)
9,Cc1cccc(NC(=O)c2ccc(COc3ccccc3[N+](=O)[O-])o2)n1,6.94% (inactive)
10,Cc1cc2[nH]ncc2cc1NC(=S)NC(=O)c1ccccc1,-1.02% (inactive)
11,Cc1ccc(OCC(=O)Nc2ccccc2C(=O)NC2CC2)cc1C,0% (inactive)
12,O=S(=O)(NCc1ccco1)c1cnc(Cl)c(Cl)c1,-67.1% (active)
13,Cn1nc(C(=O)OCC(=O)N(Cc2ccccc2)C(C)(C)C)c2ccccc2c1=O,10.9% (inactive)
14,CC(=O)N1CCc2cc(Br)cc(S(=O)(=O)CCC(=O)Nc3c(C)n(C)n(-c4ccccc4)c3=O)c21,4.54% (inactive)
15,C=CC(=O)Nc1ccc(Nc2ccnc(Nc3ccc(N4CCN(C)CC4)cc3)n2)cc1,-83.2% (active)
16,CC(C)(O)C#Cc1ccc(CNC[C@H]2O[C@@H](n3cnc4c(=O)[nH]c(N)nc43)[C@H](O)[C@@H]2O)s1,0% (inactive)
17,COc1nc(N=C(N)N)nc2c(C)cccc12,-63.3% (active)
18,Cc1cc(C)cc(C(=O)N2CCN=C2SCc2ccc([N+](=O)[O-])cc2)c1,7.28% (inactive)
19,Cc1cc(C)cc(NC(=O)C2CCCN(S(=O)(=O)c3ccc4[nH]c(=O)ccc4c3)C2)c1 (stereo unspecified),-11.9% (inactive)
20,Cc1c(C(=O)Nc2ccccc2)sc2nc3n(c(=O)c12)CCCCC3,-7.47% (inactive)
21,c1ccc(CN2CCC(N=C3NN=C(c4ccc5c(c4)OCCO5)CS3)CC2)cc1,-81.5% (active)
22,COc1cc(C(=O)N2CCN(S(=O)(=O)c3ccc(C(C)C)cc3)CC2)ccc1OCC(=O)N1CCOCC1,-21.1% (inactive)

# Reference: PubChem BioAssay AID743279 (National Center for Advancing Translational Sciences (NCATS), 2014)
